For 102 compounds, INHIBITION results are on record in ChEMBL document CHEMBL4513216, “Probing the Open Global Health Chemical Diversity Library for Multistage-Active Starting Points for Next-Generation Antimalarials” (ACS Infect Dis, 2020).

About 8,600 (12%) of roughly 69,000 compounds showed an effect of 50% or more. This excerpt belongs to a sample that is enriched for strong results.

The test system of the assay is Plasmodium berghei. Put plainly: Screen against P. berghei liver stage (PbLuc), transformed with Luciferase, at 10uM. Type of assay: functional, HepG2. The following applies: tested at 10 uM.
As to `CC(C)n1cnc2ccc(NC(=O)CCCn3cccn3)cc2c1=O`, the INHIBITION was -5.38%.
The same measure for `Cc1cc(C)c(CNc2ncnc3ccccc23)c(=O)[nH]1`: 14.7%.
For the compound `CNC(=O)[C@@H]1C[C@H]2CN(Cc3nccs3)C[C@H]2N1C`, the INHIBITION was 46.6%.
As to `Cn1cc(CN2C[C@@H]3CCCO[C@@H]3[C@H](NC(=O)CC3CC3)C2)cn1`, the INHIBITION worked out at 11.4%.
The same measure for `O=C1CCCC2=Nc3nonc3NC(c3ccc(F)cc3F)C12` (configuration not stated): -37.6%; for `CSC1(CNC(=O)c2cccc(-n3cccn3)c2)CCOCC1`: -46.4%; for `O=C1NCCN1C1CCN(Cc2nc(-c3ccsc3)no2)CC1`: 85.4%.
The same measure for `Cc1ccc(-n2ncc(C(=O)NCC3CCS(=O)(=O)C3)c2C)cc1` (configuration not stated): -24.2%; for `O=C1CC(c2ccncc2)C2(CCN(CC3CC3)CC2)N1` (configuration not stated): -4.32%; for `Cc1cc(NCC2CCCCC2)n2ncnc2n1`: 9.8%.
Turning to `CNC1CCN(C2CCN(c3ccc(-c4ccco4)cc3)CC2)CC1`, the INHIBITION turned out to be 49%.
Regarding `CSc1nnc(CNC(=O)Nc2ccccc2Br)n1C`, the INHIBITION was 19.8%.
Turning to `COc1cc(C(C)=O)ccc1OCC(=O)N(C)Cc1cnn(C)c1`, the INHIBITION is on record as 40.9%.
Turning to `COCC(=O)Nc1nccn1Cc1ccc(Br)cc1`, the INHIBITION amounted to 84.2%.
The same measure for `O=C(CSc1nnc(N2CCOCC2)s1)NCc1cccs1`: -21.5%.
As to `CN(C)c1ccc2c(c1)CN(C(=O)c1ccco1)C2c1cnco1` (configuration not stated), the INHIBITION turned out to be -0.554%.
The same measure for `CC(C)COCC1CN(C(=O)c2cscn2)Cc2ncn(C)c21` (configuration not stated): 34.9%; for `Cc1ccc2c(c1)SCC(=O)N2Cc1noc(C2CC2)n1`: -0.578%.
With `CN1CCN(Cc2cnc3n2CCN(CCc2ccccc2)C3)CC1` the figure was -18.2%.
The same measure for `CCn1ncc2c1CCCC2NCc1cccc2c1OCCCO2` (configuration not stated): 40%.
As for `c1cnc(N2CCCn3nnc(COCC4CC4)c3C2)nc1`, the INHIBITION is 18.7%.
Regarding `Cc1n[nH]c(C)c1NC(=O)CN1CCN(c2nccs2)C(C)C1` (configuration not stated), the INHIBITION came out at 14.4%.
On to `COc1ccnc(N2CCN(C(=O)c3cccc(C#N)c3)CC2)n1`, for which the INHIBITION is given as 18.2%.
The same measure for `O=c1n(CCSCCOc2ccc(Br)cc2)nc2ccccn12`: 2.49%; for `COc1cc(C)nc(N2CCN(C(=O)COCC3CC3)CC2)n1`: 23.295%.
On to `O=C1CCN(C(=O)c2csc(-c3ccc(C(F)(F)F)cc3)n2)CCN1`, for which the INHIBITION is -1.26%.
With `CC(C)CN1CCc2c(CN(C)Cc3ccco3)cncc2C1` the figure was -15.2%; with `Cc1noc(-c2ccnc(Oc3ccc(CN4CCCC4)cc3C)c2)n1`, 89%; with `COCCN(C)C[C@@H]1CN(C(=O)c2ccc(OC)c(F)c2)C[C@@H]1CO`, 0.29%.
The same measure for `CCCS(=O)(=O)CCSc1cccc(C#N)c1`: 51.4%; for `N#CCSCCCN1CCCN(C(=O)c2ccccc2)CC1`: 50.1%; for `CN(C)c1cc(C(F)(F)F)cc(-c2ccc(C(=O)O)cc2)n1`: 26.9%.
For `CN(Cc1ccsc1)C(=O)c1nc(N2CCCC2)ncc1Cl`, the INHIBITION stood at -0.232%.
With `O=C(NC1CCCC1)[C@@H]1C[C@@H]2CCN(Cc3ccoc3)C[C@H]2O1` the figure was 54.8%.
Regarding `CCOCC(=O)N1C[C@@H]2COC[C@]2(c2nc(C)no2)C1`, the INHIBITION is on record as 63.8%.
With `CCN1C[C@H]2[C@@H](C1)N(S(=O)(=O)c1ccccc1F)CC[C@H]2OC`, the INHIBITION is reported as 32.2%.
With `Cc1cnn(C2CCCN(C(=O)c3ccc(Cn4ccnc4)cc3)C2)c1` (configuration not stated) the figure was 16.9%; with `CCN(CC)C(=O)CSc1nc2cc(C)nc-2c(O)n1CC`, 42.4%; with `Cc1ccc(CN2CCC3(CCC(C(=O)N(C)C)O3)CC2)o1` (configuration not stated), -7.28%.
With `COc1cc(C(C)NCc2scnc2C)ccc1SC(F)F` (configuration not stated) the figure was 75.6%; with `CCn1nc2c(cc1=O)CN(Cc1nc3ccccc3o1)CC2`, 8.24%.
The same measure for `Cc1cc(-c2cncnc2)nc(C2CCCN2S(C)(=O)=O)n1` (configuration not stated): 31.3%; for `C[C@H]1CN(c2ccccn2)C[C@@]12CCN(c1cccnc1)C2=O`: 8.66%.
In the case of `CCCc1nc(CN(CC)C(=O)c2ccc3c(c2)nnn3C)no1`, the INHIBITION turned out to be 52.8%.
Consider `COCC1c2c(cnn2CC2CC2)CCN1Cc1ccc(C)o1` (configuration not stated), for which the INHIBITION stood at -52.7%.
`CCC(CO)N(Cc1ccsc1)Cc1ccccc1C(=O)O` (configuration not stated): the INHIBITION is -69.3%.
As to `COCCNC(=O)[C@@H]1C[C@H]2[C@H](CCN2c2cc(OC)ncn2)O1`, the INHIBITION was 7.53%.
As for `CC[C@H]1N(Cc2ccco2)CCC[C@]12CCC(=O)N2C`, the INHIBITION was 1.34%.
The same measure for `CN(C)CCN1CCC2(CCN(C(=O)c3ccc(F)cc3)CC2)C1=O`: 56.6%.
Consider `O=C(Cc1n[nH]c2ccccc12)N1CCC(Nc2cccnn2)CC1`, for which the INHIBITION was 49.3%.
Take `COc1ccc(Oc2ncccc2NC(=O)N2CCOC(C)C2)cc1` (configuration not stated): the INHIBITION was 44.3%.
On to `Cc1cnn(CC2CCCN2Cc2c(C)noc2C)c1` (configuration not stated), for which the INHIBITION worked out at 5.983%.
With `CCn1cc(CN2CCCCC2CCn2ccnc2C)cc1C#N` (configuration not stated) the figure was 29.2%; with `CCNc1cc2c(nn1)CCN(C(=O)CC1CCCC1)C2`, 17.4%.
With `CCc1nnc(CN(C)C(=O)C(CC)n2c(CC)nc3ccccc32)o1` (configuration not stated) the figure was 52.7%; with `COCCCC(=O)Nc1cc(Cl)c(Cl)cn1`, 79.8%; with `c1cc(-c2cncc(C3CCNCC3)n2)n[nH]1`, 35%.
The same measure for `CCN(CC)CCNC(=O)c1cc(OC)c2ccoc2c1`: 31.1%.
As for `COCCNC(=O)NC1CCN(c2cnn(C)c2)C1` (configuration not stated), the INHIBITION was 16%.
As to `O=C(C1CCCC1)N1CCCC2(CCN(c3cnccn3)CC2)C1`, the INHIBITION is recorded as -9.74%.
With `O=C(CCc1nc2cc(Br)cnc2[nH]1)NCCN1CCOCC1` the figure was -7.28%.
The same measure for `OCc1c(Cl)ncn1-c1ccc(F)cc1`: 52.8%; for `CCN1Cc2cc(OC)ccc2N(CC(C)(C)O)CCC1=O`: 17.7%.
The same measure for `COCCN1CCN(C(C(=O)O)c2ccc(SC)cc2)CC1` (configuration not stated): 49.4%; for `CN1C(=O)CC(c2cnn(C)c2)C12CCN(C(=O)c1ccncc1)CC2` (configuration not stated): 42.7%; for `Cc1ccc(CN2CC[C@H]3O[C@@H](C(=O)N4CCCO4)CC[C@H]32)s1`: 66.9%.
As to `c1cnn(CC2CCCN2Cc2nc(C3CC3)no2)c1` (configuration not stated), the INHIBITION came to 11.4%.
With `CNc1cc(N2CCCC2CNCc2csc(C(C)C)n2)ncn1` (configuration not stated) the figure was 46.2%; with `CCc1nnc(C2Cc3ccccc3CN2Cc2nc(C)no2)o1` (configuration not stated), 9.64%.
The same measure for `Cc1cnn(CC2CCCN2C(=O)Cc2c(C)nc(C)[nH]c2=O)c1` (configuration not stated): 31.8%; for `CCCNC(=O)Nc1ccc2c(c1)N(S(=O)(=O)CC)CC2`: 36.3%.
For `CN(C)C(=O)N1CCc2c(CNc3ncccn3)cncc2C1`, the INHIBITION was 6.38%.
In the case of `CN(Cc1nnc2n1CCC2)S(=O)(=O)c1cc(Br)ccc1Br`, the INHIBITION is 30.9%.
As to `CCN(CC)CCn1c(=O)oc2ccccc21`, the INHIBITION is reported as -5.1%.
With `Cn1ccc(C(=O)N2CCN(c3cc(C#N)ccn3)CC2)cc1=O` the figure was 59.4%; with `Cc1noc(CN(C)c2nc(-c3ccco3)nc3c2CCN(C)CC3)n1`, 28.8%; with `Cc1cnc(NCc2ccncc2)nc1-c1cnn(C)c1`, 2.15%.
With `Cn1cc(C(=O)NCc2cn3c(n2)CN(CC2CCCC2)CC3)cn1` the figure was -2.17%; with `O=C(NCCn1nc(-n2cncn2)ccc1=O)c1ccsc1`, 6.12%; with `CCNC(=O)[C@@H]1C[C@H](N)CN1Cc1ccc(-c2ccccc2C#N)o1`, 47.1%.
For the compound `Cc1cnn(CCNC(C)c2nnc(-c3ccccc3)o2)c1` (configuration not stated), the INHIBITION was found to be 54.8%.
With `CCNc1ncc(C(=O)N(C)Cc2nc3ccccc3n2C)cn1` the figure was 16.2%; with `Cc1nc(CN2CCOCC2c2[nH]ncc2C)cs1` (configuration not stated), 8.335%.
In the case of `CCn1c(CN2CCCC(O)(c3ccc(F)cc3)CC2)cnc1SC` (configuration not stated), the INHIBITION is recorded as 51.1%.
Regarding `CC(=O)N(Cc1ccc(NCc2cnn(C(C)(C)C)c2)cc1)C(C)C`, the INHIBITION is on record as 38.5%.
As for `COc1cc2nc3n(c(=O)c2cc1OC)CCN(C(C)=O)CC3`, the INHIBITION is listed as 21%.
On to `O=C(C1CCCO1)N1CCC(O)(Cn2ccc3ccncc32)CC1` (configuration not stated), for which the INHIBITION is given as -45.4%.
As to `CCCS(=O)(=O)N1C[C@@H]2CN(Cc3cnn(C)c3)CCO[C@@H]2C1`, the INHIBITION amounted to 65.6%.
With `CN(Cc1cncnc1)Cc1cn2c(n1)CN(C1CCOC1)CC2` (configuration not stated) the figure was 1.28%.
With `CC(=O)N1CCC(Cc2cnc(-n3ccnc3)cn2)CC1` the figure was 17.1%; with `Cc1ccc(-c2nc(CC(=O)N3CCN(c4cnccn4)CC3)cs2)o1`, -11.4%.
With `CC(C)CNC(=O)C1(Cc2ccccc2-c2ccccc2)CCNC1` (configuration not stated), the INHIBITION was 47.2%.
The same measure for `NC(=O)NC(=O)CCn1ccc(-c2ccc(F)cc2)n1`: 16.2%; for `CCc1noc(C(C)N(C)CC(=O)Nc2ccc(Cl)c(C(F)(F)F)c2)n1` (configuration not stated): 90.2%; for `O=C(Cn1cnc2ccccc2c1=O)Nc1cc(C2CC2)n[nH]1`: 89.4%.
The same measure for `COCCCNC(=O)CCn1ncc2c(Cl)cccc21`: 20.9%; for `CC(=O)NCc1ccc(C(=O)N2CCCC2c2cnn(C)c2)cc1` (configuration not stated): -12.1%; for `O=C(c1ccoc1)N1CCC2(CCC(=O)N2Cc2ccncc2)CC1`: 43.8%.
As to `CN(C)CC(=O)N1Cc2cc(-c3cc[nH]n3)ccc2C1c1cnco1` (configuration not stated), the INHIBITION worked out at -19.8%.
The same measure for `Cc1nccn1CCC(=O)N1CCCN(c2ccccc2)CC1`: 28.7%.
With `O=C(O)[C@]12CCCN(Cc3ccco3)C[C@H]1CN(c1ncccn1)C2` the figure was 42.6%; with `CN1C(=O)[C@@H]2CC[C@H]1CN(C(=O)Nc1cccc3ccccc13)C2`, -42.1%.
